Each sequence was assayed against GPKOW (assay: pooled miR-30 sensor sort-seq; sequence = guide strand). Settings: shRNA.
With TTCACTACTTGATTGAAGGTGC the sensor-assay potency score (higher = more potent) was 0.973. TCTTCAATTATCATCTTGGTGT was tested, and the sensor-assay potency score (higher = more potent) was -0.0614. With TTCTCTTGCTCCTCATCTGGTC the sensor-assay potency score (higher = more potent) was -0.383. Work on TTCAATTATCATCTTGGTGTTG yielded a sensor-assay potency score (higher = more potent) of -0.529. Work on TAGGACATCTTCAATTATCATC yielded a sensor-assay potency score (higher = more potent) of -1.06. TCAATTATCATCTTGGTGTTGT gave a sensor-assay potency score (higher = more potent) of 0.378. TACATGTTGTCCACAAACCGCA showed a sensor-assay potency score (higher = more potent) of -0.382. TTCTTGTCAAACTCCTGCTGGG was tested, and the sensor-assay potency score (higher = more potent) was -0.621. Sequence TCACTAACAGTCACCACCCGGC has a sensor-assay potency score (higher = more potent) of -0.433. In the case of TACAGAACTGGTACCAGCCTGG, the sensor-assay potency score (higher = more potent) is reported as -0.224. With TAAATTTTGGTAAATATTGGGT the sensor-assay potency score (higher = more potent) was -0.472. Sequence TTCTCTTGGCAGTTGCACCAAA has a sensor-assay potency score (higher = more potent) of -0.529.

Each sequence was assayed against GPR109B in the same assay as above. Settings: shRNA.
TTGGCAATGAAGTCATCTCGGA showed a sensor-assay potency score (higher = more potent) of -0.164. TCACCTGTTATCTTCCTCTGGA gave a sensor-assay potency score (higher = more potent) of -0.218. TAGAAAGTCAGCTACTGCCAGG showed a sensor-assay potency score (higher = more potent) of -1.14. For TGGCAATGAAGTCATCTCGGAA, the sensor-assay potency score (higher = more potent) was -1.54. TAGGCCAACAGTGATGCCCCAC showed a sensor-assay potency score (higher = more potent) of -0.395. TAGTAGTCCATCACGAACGGCA gave a sensor-assay potency score (higher = more potent) of -0.532. TGCAGTGCCATTCTGGATCAGC showed a sensor-assay potency score (higher = more potent) of -0.994. Sequence ATTCTGGATCAGCAACTTCTTC has a sensor-assay potency score (higher = more potent) of -1.51. With AAACATGAAGAGCACCAGCCGG the sensor-assay potency score (higher = more potent) was -1.47. For AACATGAAGAGCACCAGCCGGC, the sensor-assay potency score (higher = more potent) was -0.505. Sequence ATAGTAGTCCATCACGAACGGC has a sensor-assay potency score (higher = more potent) of -1.03. In the case of TTGGAATGGTTATTTGAGGTTG, the sensor-assay potency score (higher = more potent) is reported as -0.497.

Each sequence was assayed against GPR123 in the same assay as above. Settings: shRNA.
TTCTGCAGCACGGAGGCGCCGG showed a sensor-assay potency score (higher = more potent) of -0.928. TAATTCCTGATGTTCGTGGCAG was tested, and the sensor-assay potency score (higher = more potent) was -0.373. TTCTTGGTCACCTGCTTGTAGA gave a sensor-assay potency score (higher = more potent) of -1.61. TCGTTCTGCAGCACGGAGGCGC gave a sensor-assay potency score (higher = more potent) of -0.763. With TGCATCTTGGCGCAGCACGGGG the sensor-assay potency score (higher = more potent) was -1.59. In the case of TTTTCCAGGGTCCCGTTCGGAT, the sensor-assay potency score (higher = more potent) is reported as -1.35. TAGCAATTTACCCTTGGGCAGC showed a sensor-assay potency score (higher = more potent) of -1.23. For TGTGTGCGCAGCTCGTACCTGC, the sensor-assay potency score (higher = more potent) was -0.983. Work on TTCTAGCAATTTACCCTTGGGC yielded a sensor-assay potency score (higher = more potent) of -1.05. For TGTAGAATAGTGCAGCACGATG, the sensor-assay potency score (higher = more potent) was -1.66. AACAGGAACAGCGTGAAGGCGG was tested, and the sensor-assay potency score (higher = more potent) was -0.39. For TCGCAGTGCATCTTGGCGCAGC, the sensor-assay potency score (higher = more potent) was -1.13.

Each sequence was assayed against GPR137 in the same assay as above. Settings: shRNA.
Work on TTGGCCTCCAGGTAGATGCTAG yielded a sensor-assay potency score (higher = more potent) of -0.691. TAGCTGAGACGCTTGTGCCCAT was tested, and the sensor-assay potency score (higher = more potent) was -0.72. In the case of TCACTATGACAGGAGCAGCAAG, the sensor-assay potency score (higher = more potent) is reported as -1.58.
Further: reference of the scale not given here.
